# Results reported in PubChem BioAssay (EPA / NIEHS).
# Calls of active or inactive are those of the source. Rule for the calls: active = hit-call score of the fitted dose curve at least 0.9, where 1 is the maximum; inactive = score below 0.9.
# Read-out: Monokine induced gamma interferon (MIG), CXCL9 (gene 4283)
# Test: BSK_KF3CT_MIG: BioMAP Diversity Plus: KF3CT Assay for Monokine induced gamma interferon (MIG) Biomarker Activity (AID 2284248)
# Settings: primary human keratinocytes with fibroblasts
# Method: BSK_KF3CT is a cell-based, multiplexed-readout assay that uses keratinocytes and foreskin fibroblasts, a human skin primary cell co-culture, with measurements taken at 24 hours after chemical dosing in a 96-well plate.BSK_KF3CT_MIG is an assay component measured in the BSK_KF3CT assay. It measures MIG antibody related to regulation of gene expression using ELISA technology.Data from the assay component BSK_KF3CT_MIG was analyzed at the endpoint, BSK_KF3CT_MIG, in the positive analysis fitting direction relative to DMSO as the negative control and baseline of activity. Using a type of binding reporter, gain or loss-of-signal activity can be used to understand protein changes. To generalize the intended target to other relatable targets, this assay endpoint is annotated to the 'cytokine' intended target family, where the subfamily is 'chemotactic factor'.
# The levels of cell surface (or secreted, indicated by the prefix "s") biomarker endpoints were measured by ELISA. Overt cytotoxicity to cells in confluent adherent cultures (all systems other than the BT system) was assessed by measuring total protein levels using sulforhodamine B (SRB) staining in parallel cultures at the time of biomarker measurements, indicated as SRB endpoints. For proliferation assays for adherent cell types, individual cell types are cultured at sub-confluence and relative cell numbers quantified by SRB staining at time points optimized for each system (48 h: 3C and CASM3C systems; 72 h: BT and HDF3CGF systems; 96 h: SAg system). SRB was performed by staining cells with 0.1% SRB after fixation with 10% TCA and reading wells at 560 nm.Viability and proliferation of PBMC (T cells) was quantified by Alamar Blue reduction for the SAg and BT systems. For PBMC viability (referred to as PBMC Cytotoxicity within the assay endpoint names), cells were plated (75,000/well in a 96-well plate) and then chemical samples added for 1 h before addition of activators, SEB and TSST-1 (20 ng/mL final concentration each). Cells were incubated for 90 h. Then, Alamar Blue (20 uL/well) (Invitrogen, Cat DAL1100) was added for 6 h, and the plates were read with a fluorescence microplate reader at 546/580 nm (excitation/emission). For PBMC proliferation, cells were plated and activated as above but incubated for only 16 h prior to addition of Alamar Blue. Plates were read after 6 h.
row,Structure (SMILES),outcome
1,OC1OC[C@@H](O)[C@H](O)[C@H]1O (some centres not stated),inactive
2,NCCNCCN,inactive
3,OC[C@H]1O[C@H](O[C@]2(CCl)O[C@H](CCl)[C@@H](O)[C@@H]2O)[C@H](O)[C@@H](O)[C@H]1Cl,inactive
4,Nc1cc([N+](=O)[O-])ccc1O,inactive
5,CC[Si](OC(C)=O)(OC(C)=O)OC(C)=O,inactive
6,Cc1cc(C2(c3cc(C)c(O)cc3C)OS(=O)(=O)c3ccccc32)c(C)cc1O,inactive
7,CC(=O)[C@H]1CC[C@H]2[C@@H]3CC=C4C[C@@H](O)CC[C@]4(C)[C@H]3CC[C@]12C,inactive
8,C[C@H]1C[C@@H]2[C@H]([C@@H](O)C[C@@]3(C)[C@H]2CC[C@]3(O)C(=O)CO)[C@@]2(C)C=CC(=O)C=C12,inactive
9,COc1cc(C=O)ccc1OC(=O)C(C)C,inactive
10,CC(=O)OCCC(C)CC(C)(C)C (configuration not stated),inactive
11,C=CCOC(=O)CCC1CCCCC1,inactive
12,CCC(=O)OCc1ccccc1,inactive
